The inhibition is the change of the read-out against control, counted positive when it falls.

Values joined by “and” are separate entries in the source; they are usually repeats but may differ in a detail not shown here. Equal entries are not always repeated. Out of some 220,000 compounds screened, about 2,000 (0.91%) were called active. About 2% were inconclusive and are not listed. No stated cut-off is given here; in the data, inconclusive means inhibition above about 80% without an active follow-up result; inactive means below that; test concentration not stated here. The list is a sample of the results. Entries with a potency or affinity are not part of this list.

Here are results for 63 compounds from PubChem BioAssay AID1626 (SRMLSC, 2009).

The nature of this test: M. tuberculosis H37Rv growth inhibitors, H37Rv strain (AID 1626).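 Further: bacteria incubated seven days before Alamar blue readout; 0% = bacteria only wells and 100% = bacteria with antibiotic wells.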 As to conditions: hits give high values, concentration not given here.
As for `O=C(c1cc(-c2ccccc2)on1)N1CCc2ccccc2C1`, the inhibition was -6.16% (inactive).
Next, `CCOc1ccc(C2c3c(oc4cc(C)c(C)cc4c3=O)C(=O)N2CCCN2CCOCC2)cc1` (stereo not drawn): -8.64% (inactive).
Next, `CCOC(=O)C1CCN(Cc2nnnn2CCc2ccccc2)CC1`: -3.91% (inactive).
For the compound `Nc1nc2nccc(-c3ccco3)n2n1`, the inhibition is -5.94% (inactive).
As for `CC(C)OC(=O)C(C)Nc1n[nH]c(=S)[nH]c1=O` (stereo not drawn), the figure is -1.15% (inactive).
Consider `COc1ccc(OC)c(-n2c(-c3ccc(S(C)(=O)=O)cc3)cc(C=O)c2C)c1`, for which the inhibition is -4.11% (inactive).
As for `c1ccc(-c2oc3ncnc(NCCCN4CCOCC4)c3c2-c2ccccc2)cc1`, the figure is -8.09% (inactive); as for `Cc1nc(NCCCn2ccnc2)c2oc3ccccc3c2n1`, 7.2% (inactive); as for `CCc1nc(NCCCn2ccnc2)c2oc3ccccc3c2n1`, -11.5% (inactive).
For `c1ccc(-c2c(-c3ccccc3)n(Cc3ccco3)c3ncnc(NCCCn4ccnc4)c23)cc1`, the inhibition was 25.2% (inactive).
Next, `Cc1nc(NCCCn2ccnc2)c2ccccc2n1`: -2.03% (inactive); `c1cncc(-c2nc(NCCCn3ccnc3)c3ccccc3n2)c1`: 1.38% (inactive).
In the case of `CCOC(=O)c1cnn(CCOC(=O)c2cccs2)c1NC(=O)c1cccs1`, the inhibition was 7.28% (inactive).
Take `COC(=O)c1ccc(CSc2nnc(Nc3ccc(C)cc3)s2)o1`: the inhibition is -4.05% (inactive).
On to `Cc1c(Br)c([N+](=O)[O-])nn1CC(=O)c1ccccc1`, for which the inhibition is 0.16% (inactive).
In the case of `Cc1ccccc1CNC(=O)CCc1ccccc1`, the inhibition is -2.14% (inactive).
Turning to `CCc1ccc(Oc2ncnc(N)c2[N+](=O)[O-])cc1`, the inhibition is -1.27% (inactive).
Turning to `NC(=O)c1cc2n(n1)C(C(F)(F)F)CC(c1ccco1)N2` (stereo not drawn), the inhibition was -17% (inactive).
Consider `Cc1ccc2nc3c(nc2c1)-c1ccccc1C3=O`, for which the inhibition was -8.47% (inactive).
As to `Cc1ccc2nc(-c3ccccc3)c(-c3ccccc3)nc2c1`, the inhibition is 1.48% (inactive).
As for `O=C(CN1CCN(S(=O)(=O)c2ccccc2)CC1)Nc1ccc2c(c1)OCO2`, the figure is -8.01% (inactive); as for `Nc1ncccc1OCc1cccc(C(F)(F)F)c1`, 16.6% (inactive).
Next, `COc1ccc2nc(C(F)(F)Cl)c(C#N)c(N)c2c1`: -0.68% (inactive); `O=C(O)c1ccc(/C=C/c2ccc3cccc(O)c3n2)cc1`: 74.2% (inactive); `COc1ccc(C(=O)N/N=C/c2ccc3cccc(O)c3n2)cc1`: 64.5% (inactive).
Next, `O=C(Cc1ccccc1)N/N=C/c1ccc2cccc(O)c2n1`: 22.8% (inactive); `O/N=C/c1ccc2cccc(O)c2n1`: 3.62% (inactive).
As to `COc1cc2c(cc1NC(=O)C(C)Sc1ccc(C)cc1)oc1ccccc12` (stereo not drawn), the inhibition is 9.39% (inactive).
`CCOC(=O)CON1C(=O)C(=O)N(OCC(=O)OCC)[C@H]2CCCC[C@H]21`: the inhibition was 2.73% (inactive).
Next, `COc1ccc(-c2[nH]ncc2CN2CCSCC2)c(OC)c1`: -1.11% (inactive).
As for `COc1ccc(-n2c(SCC(=O)Nc3ccccc3)nc3c(c2=O)SCC3)cc1`, the figure is 6.14% (inactive); as for `CCCC(CCC)C(=O)Nc1ccncc1`, -10.4% (inactive); as for `CCCCCCOc1ccc(/C(N)=N/O)cc1`, 5.99% (inactive).
Next, `C=CCC(=O)OCCCCCCOc1ccc(C(=O)O)cc1`: -13.9% (inactive); `CC1(C)Cc2c(c(=S)nc(-c3ccccc3)n2CCO)CO1`: 7.44% (inactive); `O=C(O)Cc1sc(NCc2ccco2)nc1-c1ccccc1`: 8.81% (inactive).
For `O=C(Nc1ccc(S(=O)(=O)Nc2nccs2)cc1)C1CC(=O)N(c2ccccc2)C1` (stereo not drawn), the inhibition was -6.74% (inactive).
In the case of `COc1ccc(Br)cc1/C=N/NC(=O)c1ccco1`, the inhibition is -2.04% (inactive).
As for `Cc1ccc(CNC(=O)C(=O)Nc2nccs2)cc1`, the figure is 10.4% (inactive).
Next, `O=C(NCc1ccc(Cl)cc1)C(=O)Nc1nccs1`: 1.96% (inactive).
Next, `O=C(O)/C=C/c1cccnc1`: -0.59% (inactive); `Cc1cccc(NC(=O)c2cccnc2)c1`: 1.57% (inactive); `CC(/C=C\c1cccnc1)=C/C(=O)O`: 1.6% (inactive) and 0.21% (inactive).
Turning to `O=C(/C=C/c1ccc(Br)cc1)NC(=O)c1ccccc1O`, the inhibition is 5.02% (inactive).
As for `O=C(O)CCC(=O)/C=C/c1ccccc1`, the figure is -6.33% (inactive).
Next, `CC(/C=C\c1ccccc1)=C/C(=O)O`: 2.72% (inactive).
Consider `O=C(/C=C/c1ccccc1)NC(=O)c1ccccc1O`, for which the inhibition was -10.8% (inactive).
Next, `O=C(/C=C/c1cccnc1)c1ccc(NC(=O)c2cccc(Br)c2)cc1`: 8.79% (inactive); `CCC/C=N/NC(=O)c1cc(Br)ccc1O`: -8.13% (inactive).
Turning to `COc1cccc(-c2nc(N3CCN(c4ccccc4)CC3)c3ccccc3n2)c1O`, the inhibition is -0.61% (inactive).
In the case of `CN1C=CC=C/C1=C1\SC(=S)N(CC(=O)O)C1=O`, the inhibition was -3.47% (inactive).
Turning to `Cc1cccc(Cc2nnc(CCC(=O)NCc3ccncc3C)o2)c1`, the inhibition was -3.05% (inactive).
Next, `O=C(C1=NN[C@@H]2C(=O)N(c3cccc(C(F)(F)F)c3)C(=O)[C@H]12)c1cnccn1`: -13.3% (inactive); `S=C1NC(c2cccs2)=CC(c2ccc(Br)cc2)N1` (stereo not drawn): 12.7% (inactive); `COc1ccc(CC(=O)OCC(=O)Nc2cccc(Cl)c2)cc1`: -0.87% (inactive).
As for `CC(C)(CN1CCCCC1)NS(=O)(=O)c1ccc(Cl)cc1`, the figure is 3.88% (inactive); as for `CN(C)/C=C(\C#N)C(=O)Nc1ccc(F)cc1`, -3.02% (inactive).
On to `O=C(COC(=O)CNC(=O)c1cccc([N+](=O)[O-])c1)Nc1cccc(S(=O)(=O)N2CCCC2)c1`, for which the inhibition was -1.39% (inactive).
On to `C#CCOCCOCCOCCNc1nc(N2CCN(C(=O)C([C@@H](C)CC)n3cc(C(N)CO)nn3)CC2)nc(N2CCN(C(=O)C([C@@H](C)CC)n3cc(C(N)COC(=O)C(F)(F)F)nn3)CC2)n1` (stereo partly drawn), for which the inhibition is -11.1% (inactive).
`CCOC(=O)NC(=O)c1cn(Nc2ncc(Cl)cc2C(F)(F)F)c(=O)[nH]c1=O`: the inhibition was -8.73% (inactive).
Next, `CCOC(=O)N1CCC(NC(=O)Cn2c3c(c(-c4ccccc4Cl)cc2=O)CCC3)CC1`: -2.35% (inactive).
Next, `CCOC(=O)Cn1c2c(c(=N)c3c1CCC3)CCCC2`: -4.08% (inactive); `CCNC(=S)N1CCC(c2nc3ccccc3s2)CC1`: -0.93% (inactive).
